“And” between values parts separate entries of the source, which are not always exact repeats. Equal entries are not always repeated. About 2,000 (36%) of roughly 5,500 compounds were called active. About 18% were inconclusive and are not listed. No stated cut-off is given here; in the data, active means normalized growth mostly below about 0.91 (no sharp cut-off); inconclusive means no clear call, values can overlap the other calls; inactive means mostly above about 0.92. The list shows a part of the results.
Assay: chemical genetic growth profiling, strain panel (AID 1159580);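 further: tested at 20 µM; growth read once vehicle control cultures reached saturation at 30 °C; 1 = growth at the plate median or of vehicle wells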
Settings: growth OD

Measured: normalized growth

O=C1NC(O)=NC1(c1ccccc1)c1ccccc1
inactive: S. cerevisiae deletion strains, locus YJR075W, strain HOC1, stronger effect = lower value 1.01 | S. cerevisiae deletion strains, locus YKL009W, strain mrt4, stronger effect = lower value 1.01 | S. cerevisiae deletion strains, locus YKL068W, stronger effect = lower value 1.02 | S. cerevisiae deletion strains, locus YKL085W, strain MDH1 (second series), stronger effect = lower value 1 | S. cerevisiae deletion strains, locus YKL085W, strain MDH1, stronger effect = lower value 1 | S. cerevisiae deletion strains, locus YKL160W, strain elf1, stronger effect = lower value 1.03 | S. cerevisiae deletion strains, locus YKL190W, strain CNB1, stronger effect = lower value 1.01 | S. cerevisiae deletion strains, locus YKR001C, strain vps1, stronger effect = lower value 1.01 | S. cerevisiae deletion strains, locus YKR026C, strain gcn3, stronger effect = lower value 1.02 | S. cerevisiae deletion strains, locus YKR091W, strain srl3, stronger effect = lower value 1.02 | S. cerevisiae deletion strains, locus YLL001W, strain dnm1, stronger effect = lower value 1.02 | S. cerevisiae deletion strains, locus YLL026W, stronger effect = lower value 1.01 | S. cerevisiae deletion strains, locus YLL041C, strain sdh2, stronger effect = lower value 1.01 | S. cerevisiae deletion strains, locus YLR027C, strain aat2, stronger effect = lower value 1.02 | S. cerevisiae deletion strains, locus YLR039C, strain RIC1, stronger effect = lower value 0.995 | S. cerevisiae deletion strains, locus YLR058C, strain SHM2, stronger effect = lower value 1.01 | S. cerevisiae deletion strains, locus YLR102C, strain apc9, stronger effect = lower value 1.02 | S. cerevisiae deletion strains, locus YLR113W, strain HOG1, stronger effect = lower value 1.01 | S. cerevisiae deletion strains, locus YLR221C, strain rsa3, stronger effect = lower value 1.03 | S. cerevisiae deletion strains, locus YLR258W, strain gsy2, stronger effect = lower value 1.03 | S. cerevisiae deletion strains, locus YLR262C, strain YPT6 (second series), stronger effect = lower value 1.05 | S. cerevisiae deletion strains, locus YLR262C, strain YPT6, stronger effect = lower value 1.03 | S. cerevisiae deletion strains, locus YLR268W, strain sec22, stronger effect = lower value 1.05 | S. cerevisiae deletion strains, locus YLR320W, strain mms22, stronger effect = lower value 1.03 | S. cerevisiae deletion strains, locus YLR330W, strain CHS5, stronger effect = lower value 1.01 | S. cerevisiae deletion strains, locus YLR342W, strain FKS1 (second series), stronger effect = lower value 0.985 | S. cerevisiae deletion strains, locus YLR342W, strain FKS1, stronger effect = lower value 1.02 | S. cerevisiae deletion strains, locus YLR357W, strain rsc2, stronger effect = lower value 1.01 | S. cerevisiae deletion strains, locus YLR370C, strain arc18, stronger effect = lower value 1.01 | S. cerevisiae deletion strains, locus YLR371W, strain rom2, stronger effect = lower value 1.02 | S. cerevisiae deletion strains, locus YLR384C, strain iki3, stronger effect = lower value 1.01 | S. cerevisiae deletion strains, locus YLR418C, strain cdc73, stronger effect = lower value 1 | S. cerevisiae deletion strains, locus YML016C, strain PPZ1, stronger effect = lower value 1.01 | S. cerevisiae deletion strains, locus YML032C, strain rad52, stronger effect = lower value 1.03 | S. cerevisiae deletion strains, locus YML120C, strain ndi1, stronger effect = lower value 1.02 | S. cerevisiae deletion strains, locus YML124C, strain tub3, stronger effect = lower value 1.01 | S. cerevisiae deletion strains, locus YMR058W, strain fet3, stronger effect = lower value 1.01 | S. cerevisiae deletion strains, locus YMR078C, strain ctf18, stronger effect = lower value 1.02 | S. cerevisiae deletion strains, locus YMR125W, strain sto1, stronger effect = lower value 1.02 | S. cerevisiae deletion strains, locus YMR129W, stronger effect = lower value 1.02 | S. cerevisiae deletion strains, locus YMR205C, strain PFK2, stronger effect = lower value 1.04 | S. cerevisiae deletion strains, locus YMR223W, strain ubp8, stronger effect = lower value 0.991 | S. cerevisiae deletion strains, locus YMR231W, strain pep5, stronger effect = lower value 1.02 | S. cerevisiae deletion strains, locus YMR263W, strain SAP30, stronger effect = lower value 1.01 | S. cerevisiae deletion strains, locus YMR307W, strain GAS1, stronger effect = lower value 0.906 | S. cerevisiae deletion strains, locus YNL067W, strain RPL9B, stronger effect = lower value 1.01 | S. cerevisiae deletion strains, locus YNL071W, strain lat1, stronger effect = lower value 1.02 | S. cerevisiae deletion strains, locus YNL128W, strain TEP1, stronger effect = lower value 1.01 | S. cerevisiae deletion strains, locus YNL153C, strain GIM3, stronger effect = lower value 1.01 and 0.985 | S. cerevisiae deletion strains, locus YNL175C, strain NOP13, stronger effect = lower value 0.974 | S. cerevisiae deletion strains, locus YNL183C, strain NPR1, stronger effect = lower value 0.954 | S. cerevisiae deletion strains, locus YNL197C, strain WHI3, stronger effect = lower value 0.983 | S. cerevisiae deletion strains, locus YNL209W, strain ssb2, stronger effect = lower value 1.02 | S. cerevisiae deletion strains, locus YNL224C, strain SQS1, stronger effect = lower value 0.984 | S. cerevisiae deletion strains, locus YNL233W, strain BNI4, stronger effect = lower value 1.01 | S. cerevisiae deletion strains, locus YNL248C, strain rpa49, stronger effect = lower value 1.01 | S. cerevisiae deletion strains, locus YNL250W, strain rad50, stronger effect = lower value 1.02 | S. cerevisiae deletion strains, locus YNL271C, strain bni1, stronger effect = lower value 1.02 | S. cerevisiae deletion strains, locus YNL298W, strain CLA4, stronger effect = lower value 1.01 | S. cerevisiae deletion strains, locus YNL307C, strain MCK1, stronger effect = lower value 1.02 | S. cerevisiae deletion strains, locus YNL322C, strain KRE1 (second series), stronger effect = lower value 1.01 | S. cerevisiae deletion strains, locus YNL322C, strain KRE1, stronger effect = lower value 1.01 and 0.973 | S. cerevisiae deletion strains, locus YNR049C, strain mso1, stronger effect = lower value 1.01 | S. cerevisiae deletion strains, locus YNR052C, strain pop2, stronger effect = lower value 1.01 | S. cerevisiae deletion strains, locus YOL006C, strain TOP1, stronger effect = lower value 1.01 | S. cerevisiae deletion strains, locus YOL012C, strain htz1 1.06 | S. cerevisiae deletion strains, locus YOL147C, strain pex11, stronger effect = lower value 1.01 | S. cerevisiae deletion strains, locus YOR001W, strain rrp6, stronger effect = lower value 1 | S. cerevisiae deletion strains, locus YOR061W, strain CKA2, stronger effect = lower value 1 | S. cerevisiae deletion strains, locus YOR069W, strain VPS5, stronger effect = lower value 1.01 | S. cerevisiae deletion strains, locus YOR070C, strain gyp1, stronger effect = lower value 1.01 | S. cerevisiae deletion strains, locus YOR080W, strain dia2, stronger effect = lower value 1.01 | S. cerevisiae deletion strains, locus YOR083W, strain WHI5 (second series), stronger effect = lower value 0.98 | S. cerevisiae deletion strains, locus YOR083W, strain WHI5, stronger effect = lower value 1.03 | S. cerevisiae deletion strains, locus YOR106W, strain vam3, stronger effect = lower value 1.02 | S. cerevisiae deletion strains, locus YOR136W, strain idh2, stronger effect = lower value 1.01 | S. cerevisiae deletion strains, locus YOR144C, strain elg1, stronger effect = lower value 1.01 | S. cerevisiae deletion strains, locus YOR184W, strain ser1, stronger effect = lower value 1.02 | S. cerevisiae deletion strains, locus YOR231W, strain MKK1, stronger effect = lower value 0.985 | S. cerevisiae deletion strains, locus YOR265W, strain rbl2, stronger effect = lower value 1.01 | S. cerevisiae deletion strains, locus YOR270C, strain vph1, stronger effect = lower value 1.03 | S. cerevisiae deletion strains, locus YOR290C, strain snf2, stronger effect = lower value 1.03 | S. cerevisiae deletion strains, locus YOR316C, strain cot1, stronger effect = lower value 1.02 | S. cerevisiae deletion strains, locus YPL051W, strain arl3, stronger effect = lower value 1 | S. cerevisiae deletion strains, locus YPL055C, strain LGE1, stronger effect = lower value 1.01 and 0.95 | S. cerevisiae deletion strains, locus YPL078C, strain atp4, stronger effect = lower value 1.01 | S. cerevisiae deletion strains, locus YPL106C, strain sse1, stronger effect = lower value 1.03 | S. cerevisiae deletion strains, locus YPL240C, strain hsp82, stronger effect = lower value 1.02 | S. cerevisiae deletion strains, locus YPL241C, strain CIN2, stronger effect = lower value 1 | S. cerevisiae deletion strains, locus YPL256C, strain CLN2, stronger effect = lower value 0.982 | S. cerevisiae deletion strains, locus YPR119W, strain clb2, stronger effect = lower value 1.02 | S. cerevisiae deletion strains, locus YPR141C, strain kar3, stronger effect = lower value 1.01 | S. cerevisiae deletion strains, locus YPR163C, strain tif3, stronger effect = lower value 1.02 | S. cerevisiae deletion strains, locus YPR167C, strain met16, stronger effect = lower value 1.02 | S. cerevisiae deletion strains, strain wtn01, stronger effect = lower value 1.03 | S. cerevisiae strains, strain wild type, stronger effect = lower value 1.01

Source: PubChem BioAssay AID1159580 (chemical genetic matrix, 2015)
